Hits are enriched below; roughly 2.4% of the tested compounds scored in any of these assays.
D2 PAM-1: positive allosteric modulators of human D2 dopamine receptor; potentiation, % (no concentration beside the values); DiscoveRx D2 beta-arrestin cells, luminescence, 90 min; 100% = 57 uM dopamine signal; 360,000 tested, 0.23% active; in the data active = potentiation above about 50%; inconclusive = mostly about 30% to 49%
Target sequence (P14416 whole entry, looked up): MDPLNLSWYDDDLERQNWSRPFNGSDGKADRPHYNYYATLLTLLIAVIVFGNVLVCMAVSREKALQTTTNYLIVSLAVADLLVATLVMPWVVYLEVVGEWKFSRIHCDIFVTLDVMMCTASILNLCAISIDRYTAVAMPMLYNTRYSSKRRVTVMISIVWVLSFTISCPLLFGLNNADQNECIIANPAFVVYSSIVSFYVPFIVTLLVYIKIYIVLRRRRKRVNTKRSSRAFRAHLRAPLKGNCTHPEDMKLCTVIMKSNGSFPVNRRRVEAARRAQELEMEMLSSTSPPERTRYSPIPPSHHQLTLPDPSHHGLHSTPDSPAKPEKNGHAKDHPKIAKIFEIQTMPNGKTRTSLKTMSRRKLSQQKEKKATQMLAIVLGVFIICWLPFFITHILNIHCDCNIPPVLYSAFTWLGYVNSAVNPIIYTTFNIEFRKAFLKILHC
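PathHunter D2 cells, attached overnight at 37 deg C, received compound in DMSO plus dopamine at EC20 (50 nM final) for 90 min at 37 deg C. Beta-arrestin recruitment was read as luminescence after 1 h with detection reagent at ambient temperature.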
D2 ag-1: activates the human D2 dopamine receptor; P14416; HEK293 T-REx D2 cells, calcium flux agonist mode; activation, % at 2 µM; 340,000 tested, 0.53% active;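 active = activation over 3 SD above normal in the single-dose calcium agonist read, cut at about 30% in these data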
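Agonism is scored from calcium flux in a force-coupled, inducible HEK293 cell line expressing D2, read kinetically for 180 s after compound addition against dopamine controls.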
D2 antagonist: D2 dopamine receptor (human) antagonism; P14416; HEK293 TREx D2 cells, calcium flux, dopamine EC80; 340,000 tested, 2% active; inhibition, % at 10 µM; in the data active = inhibition above about 30%; inactive = below that, where a call was filed
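Antagonism is scored as inhibition of an EC80 dopamine-evoked calcium signal in a force-coupled, tetracycline-inducible HEK293 T-REx D2 line, with compound present 180 s before agonist.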
D2 PAM-2: positive allosteric modulators of human D2 dopamine receptor; 340,000 tested, 0.34% active; HEK293 T-REx D2, calcium flux, EC20 dopamine potentiation; P14416; AID 485347; potentiation, % at 10 µM;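 active = potentiation over 3 SD above the plate norm, cut at about 30% in these data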
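Potentiation of an EC20 dopamine calcium response measured kinetically over 180 s, after a preceding 180 s compound-only read flagging agonists. Cells: inducible Hek293 Trex D2 line, 4000/well, cultured overnight at 30 C before dye loading.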
D2 ag-2: agonists of human D2 dopamine receptor (beta-arrestin). activation, % (no concentration beside the values). DiscoveRx PathHunter D2 beta-arrestin, luminescence, 90 min; 100% = 57 uM dopamine signal. AID 624465. P14416. 360,000 tested, 0.084% active; in the data active = activation above about 40%; inconclusive = between about 15% and that limit
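Agonist mode: compounds alone added to overnight-plated D2 PathHunter cells for 90 min at 37 C, with 57 uM final dopamine (EC100) defining full response. Beta-arrestin recruitment detected by chemiluminescent reagent, read after 1 h at ambient temperature.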
Large screens that a line does not name were inactive.

Cc1ccc(C)n1CCN1CCN(C(=O)c2ccc(Cl)cc2)CC1	none
O=C(CN1C(=O)NC(Cc2c[nH]c3ccccc23)C1=O)Nc1cccc(S(=O)(=O)N2CCCCCC2)c1 (centres undefined)	D2 PAM-1 52
CC(Sc1nc(O)c(-c2ccccc2)c(=O)[nH]1)C(=O)Nc1ccc(Cl)cc1 (centres undefined)	none
COc1ccc(C(=O)NCC(c2ccco2)N2CCOCC2)cc1OC (centres undefined)	none (no result: D2 ag-1, D2 antagonist, D2 PAM-2)
COc1ccc2c(c1)-c1nc(/N=C/c3ccc(O)cc3)sc1CC2	D2 antagonist 45
COCCCn1c(SCC(=O)NC2CCCCC2)nnc1-c1ccncc1	D2 PAM-1 inconclusive
CCn1nc(C)c(CN2CCC(C(=O)Nc3cccc(-c4cccc(F)c4)c3)CC2)c1C	D2 antagonist 38
CCc1ccc(-c2cc(C)no2)cc1S(=O)(=O)N1CCN(c2ccc(OC)cc2)CC1	none
OCC1(Cc2ccccc2)CCN(Cc2ccccn2)CC1	none
CCOC(=O)C1CCCN(C(=O)c2cn(C)c3ccc(S(=O)(=O)N(C)C)cc3c2=O)C1 (centres undefined)	none
CCOC(=O)C1CCN(CCCSc2ccc(Cl)cc2)CC1	D2 antagonist 46
COc1cccc(OC)c1Oc1ccc(C(F)(F)F)cn1	D2 antagonist 66
CCOC(=O)C1CCCN(C(=O)c2ccc3c(c2)CCO3)CC1 (centres undefined)	none (no result: D2 ag-1, D2 antagonist, D2 PAM-2)
COC(=O)C(Cc1ccccc1)NC(=O)CCC(=O)NC(C)CCc1ccccc1 (centres undefined)	none
COc1cc(CNCCCN2CCOCC2)cc(Br)c1OCc1ccc(Cl)cc1	none
CCc1ccc(N2CN(Cc3ccco3)CNC2=S)cc1	none
Cc1cc(C)c(/C=C(\C#N)C(N)=S)c(C)c1	D2 antagonist 84
Cc1nn(C)c(C)c1S(=O)(=O)N1CCC(C(=O)NCCC2=CCCCC2)CC1	D2 antagonist 30
COc1cc(OC)c(C2=Nc3ccc(Br)cc3C(c3ccccc3)N2CC(=O)NN)cc1OC (centres undefined)	D2 antagonist 78.5
COc1ccc(NC(=O)C(CCSC)NC(N)=O)cc1NS(=O)(=O)c1ccc(F)cc1 (centres undefined)	none (no result: D2 ag-1, D2 antagonist, D2 PAM-2)
C=CCN(CC=C)CCOc1ccc(C)cc1[N+](=O)[O-]	D2 antagonist 38.3
O=c1[nH]nc(CNc2ccc(Cl)cc2Cl)c2ccccc12	none
CCCOc1ccc(CNC(=O)c2ccc3c(c2)N(CC)CCS3)cc1	D2 antagonist 50
CCN(CC)c1ccc(S(=O)(=O)N2CCCCC2)cc1NC(=O)C1CCC1	none
CC(C(=O)Nc1ccccc1)N1CCN(c2ccccn2)CC1 (centres undefined)	D2 ag-1 39.9
Clc1ccc(CN2CCC(c3nc4ccc(Cl)cc4[nH]3)CC2)cc1	D2 antagonist 82
CCOc1ccc(CC(=N)C2=C(O)CC(C)(C)CC2=O)cc1OCC	none
c1csc(CSc2nc3ccccc3s2)c1	D2 antagonist 39
Cc1ccc(N2CCN(c3cc(C)nc4c5c(C)cc(C)nc5nn34)CC2)cc1	none (no result: D2 PAM-1, D2 ag-2)
CC1CCN(CCCOc2ccc(Cl)cc2Br)CC1	D2 antagonist 34
CN(CC(=O)NCCc1ccc(F)cc1)Cc1cccs1	none
CCOc1ccc(N2CC(C(=O)Nc3ccc(S(=O)(=O)Nc4nccs4)cc3)CC2=O)cc1 (centres undefined)	D2 antagonist 32
COc1cc2c(cc1OC)-c1cc(Nc3ccc4c(c3)OCCO4)nc(=O)n1CC2	D2 PAM-2 57.2
O=C(OCc1nnc(-c2ccccc2)o1)c1cc(S(=O)(=O)N2CCOCC2)c(Cl)cc1Cl	D2 antagonist 38
CC(=O)N1CCN(c2ccc([N+](=O)[O-])cc2)CC1	none
Clc1cccc(CN2CCC(Cc3ccccc3)CC2)c1	none (no result: D2 ag-1, D2 antagonist, D2 PAM-2)
CCCn1cnc2c(=O)oc3ccccc3c21	D2 antagonist 39
Nc1c(C(=O)c2ccccc2)sc2nsc(SCCN3CCOCC3)c12	D2 ag-1 32
Cc1sc(NC(=S)Nc2ccc(F)cc2)c(C(N)=O)c1C	none
COc1ccc(C(=O)Nc2ccc(C(=O)OCC(=O)c3cccc4ccccc34)cc2)cc1	D2 antagonist 76
COCC(C)n1c(C)cc(C(=O)COC(=O)/C=C/c2cccc(F)c2)c1C (centres undefined)	D2 PAM-2 53
COc1ccc(S(=O)(=O)N2CCN(C3CCN(Cc4ccccc4)CC3)CC2)cc1	none
FC(F)(F)c1cccc(N2CCN(CC3CC=CCC3)CC2)c1 (centres undefined)	D2 antagonist 73
CCOC(=O)c1c(NC(=O)C[n+]2ccccc2)sc2c1CCCC2	D2 antagonist 45.8
COc1ccc2c(c1)C(=O)/C(=C/C=C/c1ccccc1)CC2	none
CCCCCCOC(=O)c1ccc(OC(=O)c2cccnc2)cc1	none
CC(=O)N1c2ccc(S(=O)(=O)N(C)C3CCCCC3)cc2CC1C (centres undefined)	D2 PAM-2 30
COc1ccc(-n2nc([N+](=O)[O-])c(=NCCc3ccc(OC)c(OC)c3)n2O)cc1	D2 PAM-1 137, D2 ag-2 inconclusive
COCCn1c(=O)[nH]c2cc(C(=O)NCCN3CCN(c4ccccc4)CC3)ccc2c1=O	D2 ag-1 83, D2 antagonist 144, D2 ag-2 inconclusive
O=C(CSc1nnc(-c2ccc(O)cc2)o1)c1ccc(Br)cc1	none (no result: D2 PAM-1, D2 antagonist, D2 ag-2)
COc1ccc(F)cc1C(=O)C1CCCN(Cc2c[nH]c3ccccc23)C1 (centres undefined)	D2 antagonist 67.1
CCCCN1C(=O)C(O)=C(C(C)=O)C1c1ccccc1 (centres undefined)	none
COc1ccc(Cl)cc1C(=O)N1CCN(c2ccccn2)CC1	none
CCOC(=O)[C@H]1[C@H]2COc3ccc(Cl)cc3[C@@H]2N2C(=O)c3cc(Br)ccc3NC(=O)[C@@]12C	none
OC(c1ccc(Cl)c(F)c1)c1ncc(-c2ccccc2C(F)(F)F)[nH]1 (centres undefined)	none (no result: D2 ag-1, D2 antagonist, D2 PAM-2)
O=C(NCC1CCCO1)c1ccc(NC(=O)c2cccc(Br)c2)cc1 (centres undefined)	D2 PAM-1 94 (no result: D2 ag-1, D2 antagonist, D2 PAM-2)
CC(=O)Nc1ccc(N=Cc2c(O)c(C(=O)Nc3ccccc3)cc3ccccc23)cc1	D2 ag-1 64.8
CCOc1cccc(/C(O)=C2/C(=O)C(=O)N(Cc3cccnc3)C2c2ccco2)c1 (centres undefined)	none
O=C(CN1CCSC1=O)N1CCN(S(=O)(=O)c2ccccc2)CC1	D2 antagonist 37.3
COCCSc1ccccc1C(=O)Nc1ccc(Cl)cc1	D2 antagonist 58
CC(=O)Nc1ccc(-c2nc3ccccc3c(=O)o2)cc1	none
CCn1c(C)c(C)c2cc(C(=O)NCCCN3CCN(C)CC3)ccc21	none
O=C1Cc2ccccc2N1c1c(Cl)cccc1Cl	none
O=C(/C=C/c1ccc(F)cc1)NC(=S)NNC(=O)c1cnccn1	none (no result: D2 ag-1, D2 antagonist, D2 PAM-2)

Source: PubChem BioAssay
